PubChem BioAssay (NCATS)
Inconclusive results are not listed. A call without a number means that no potency is given here. The source made the active and inactive calls. The call rests on the fitted dose curve; in most records, active means well fitted cell-killing curve with a large enough effect; inconclusive means small, poorly fitted or top-dose-only effect; inactive means flat fitted curve, though single readings scatter.

Test: Cell Viability - LYMP2-018 (AID 985);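 further: compound exposure lasted 24 hr at 37 °C; nearly all actives have a fitted effect of over 50% in size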
Conditions: LYMP2-018 lymphoblastoid cells, viability (qHTS); series mostly up to 92.2 µM
Excerpt: NIH Chemical Genomics Center [NCGC]
NIH Molecular Libraries Screening Centers Network [MLSCN]
National Institutes of Environmental Health Sciences [NIEHS]
National Toxicology Program [NTP]
We have developed a 1536-well cell-based assay for quantitative high throughput screening (qHTS) against a number of cell lines to determine in vitro cytotoxicity of small molecules. This particular assay uses a human lymphoblastoid cell line (LYMP2-018) purchased from Coriell Institute for Medical Research.
NCGC Assay Protocol Summary:
The CellTiter-Glo luminescent cell viability assay (Promega) is a homogeneous method to measure the number of viable cells in culture. The end point readout of this assay is based on quantitation of intracellular ATP, an indicator of metabolic activity, using the luciferase reaction. Luciferase catalyzes the oxidation of beetle Luciferin to oxyluciferin and light in the presence of ATP. The luminescent signal is proportional to amount of ATP present.
Using the CellTiter-Glo luminescent cell viability assay, the amount of cellular ATP was measured in the lymphoblastoid cell line with complete culture medium following compound treatment for 24 hours. The assay was performed in opaque white Kalypsys 1536-well plates. In the screen, tetraoctylammonium bromide was used as positive control. Library compounds were measured for their ability to cause acute toxicity in the cell line, as reflected by a decrease in intracellular ATP levels, in a concentration-dependent manner. […] AC50 values were determined from concentration-response data modeled with the standard Hill equation.
qHTS protocol for CellTiter Glo lymphoblastoid cellular assay
[Step] [Parameter] [Value] [Description]
1. Reagent; 5 uL; 2500 lymphoblastoid cells/well
2. Time; 5 hr; 37 C incubation
4. Controls; 23 nL; Tetraoctylammonium bromide 6.4pM to 92 uM
5. Time; 24 hr; 37 C incubation
6. Reagent; 5 uL; CellTiter Glo reagent
7. Time; 30 min; Room Temperature
8. Detection; Luminescence; Viewlux plate reader
Keywords: cell viability, cytotoxicity, lymphoblastoid cell line, luminescence, NTPHTS, NTPHTS_NCGC, NIEHS, DSSTox, MLSMR, MLSCN, NIH Roadmap, qHTS, NCGC
Potency means the concentration at half of the fitted maximal effect.

Structure (SMILES)	Potency
Cc1cc(CC(=O)O)n(C)c1C(=O)c1ccc(Cl)cc1	inactive
CCCCCCCCCCCCOS(=O)(=O)O	inactive
O=C1c2c(O)cccc2Cc2cccc(O)c21	inactive
[Cl][In]([Cl])[Cl]	inactive
Nc1ccc(S(=O)(=O)Nc2nccs2)cc1	inactive
CC12CCC(CC1)C(C)(C)O2	inactive
Cc1cc2nc3c(=O)[nH]c(=O)nc-3n(C[C@H](O)[C@H](O)[C@H](O)CO)c2cc1C	inactive
NCCNCCNCCNCCN	inactive
COc1ccccc1O	inactive
NCCNCCNCCN	inactive
Oc1cccc(O)c1	inactive
CC1(C)[C@@H]2CC[C@@]1(C)C(=O)C2	inactive
CCCCOC(=O)c1ccc(O)cc1	inactive
Cc1c(O)cccc1C(=O)N[C@@H](CSc1ccccc1)[C@H](O)CN1C[C@H]2CCCC[C@H]2C[C@H]1C(=O)NC(C)(C)C	50.1 µM (active)
NC(=O)c1ncn([C@@H]2O[C@H](CO)[C@@H](O)[C@H]2O)n1	inactive
O=C1O[C@H]([C@@H](O)CO)C(O)=C1O	inactive
